# In PubChem BioAssay (NCATS):
# Inconclusive results are not listed. Where a call stands in place of a potency, no number is given. Active and inactive are the calls of the source. The call rests on the fitted dose curve; in most records, active means well fitted curve in the direction sought with a large enough effect; inconclusive means small, poorly fitted or top-dose-only effect, or another doubt; inactive means no such curve, though single readings can be large; an effect the other way counts as inactive or inconclusive.
# Assays:
# [1] = qHTS of pediatric cancer cell lines to identify multiple opportunities for drug repurposing: Primary screen for LAN-5 cells (AID 1347100); further: potency means the concentration at half of the fitted maximal effect
# How it was run: (§1)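 Viability after 48 h compound treatment at 37C, 500-1,000 cells/well, read as ATP luminescence with CellTiter-Glo. Primary screens used 11-point (MIPE, 0.78 nM-46 µM) or 8-point (NPC, 0.59 nM-46 µM) final concentrations; follow-up screens used 11-point dilutions.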
# [2] = qHTS of pediatric cancer cell lines to identify multiple opportunities for drug repurposing: Primary screen for OHS-50 cells (AID 1347103); further: nearly all actives have a fitted effect of over 40% in size; further: potency means the concentration at half of the fitted maximal effect
# How it was run: (§2)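 Cells (500-1,000/well) rested 5 h, then received compounds for 48 h; metabolically active cells were measured by CellTiter-Glo luminescence. Final concentrations spanned up to 46 µM (MIPE, 11-point) or 0.59 nM-46 µM (NPC, 8-point) in primary screens, 11-point in follow-ups.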
# [3] = qHTS of pediatric cancer cell lines to identify multiple opportunities for drug repurposing: Primary screen for Rh30 cells (AID 1347107); further: series mostly up to about 46 µM; nearly all actives have a fitted effect of over 75% in size
# How it was run: as §1
# [4] = qHTS of pediatric cancer cell lines to identify multiple opportunities for drug repurposing: Primary screen for Rh41 cells (AID 1347108); further: nearly all actives have a fitted effect of over 70% in size; further: potency means the concentration at half of the fitted maximal effect
# How it was run: (§3)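 500-1,000 cells/well; 5 h pre-incubation 37 °C/5% CO2; compound pinned; 48 h; CellTiter-Glo, 15 min RT; luminescence. MIPE 11-pt from 0.78 nM, NPC 8-pt from 0.59 nM final. Bortezomib 2.3 µM final as positive control.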
# [5] = qHTS of pediatric cancer cell lines to identify multiple opportunities for drug repurposing: Confirmatory screen for NB1643 cells (AID 1347109); further: nearly all actives have a fitted effect of over 45% in size; further: potency means the concentration at half of the fitted maximal effect
# How it was run: as §1
# [6] = qHTS of pediatric cancer cell lines to identify multiple opportunities for drug repurposing: Confirmatory screen for A673 cells (AID 1347110); further: nearly all actives have a fitted effect of over 65% in size; further: potency means the concentration at half of the fitted maximal effect
# How it was run: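 A673 cells seeded at 500-1,000 cells/well, rested 5 h, then dosed; primary MIPE 11-point (0.78 nM to 46 µM), NPC (0.59 nM to 46 µM); confirmatory 11-point. CellTiter-Glo luminescence after 48 h.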
# [7] = qHTS of pediatric cancer cell lines to identify multiple opportunities for drug repurposing: Confirmatory screen for SK-N-MC cells (AID 1347111);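 further: potency means the concentration at half of the fitted maximal effect; cells exposed to compound for 48 h before the readout; nearly all actives have a fitted effect of over 70% in size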
# How it was run: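 SK-N-MC cells at 500-1,000 cells/well in growth media were pre-incubated 5 h, then exposed to compounds at 11-point dilutions for 48 h at 37 degrees C, 5% CO2. Viability was read as CellTiter-Glo luminescence.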
# [8] = qHTS of pediatric cancer cell lines to identify multiple opportunities for drug repurposing: Confirmatory screen for BT-12 cells (AID 1347112); further: nearly all actives have a fitted effect of over 55% in size; further: potency means the concentration at half of the fitted maximal effect
# How it was run: as §1
# [9] = qHTS of pediatric cancer cell lines to identify multiple opportunities for drug repurposing: Confirmatory screen for LAN-5 cells (AID 1347113); further: nearly all actives have a fitted effect of over 65% in size; further: potency means the concentration at half of the fitted maximal effect
# How it was run: as §1
# [10] = qHTS of pediatric cancer cell lines to identify multiple opportunities for drug repurposing: Confirmatory screen for DAOY cells (AID 1347114); further: nearly all actives have a fitted effect of over 65% in size; further: potency means the concentration at half of the fitted maximal effect
# How it was run: (§4)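 Viability measured as metabolically active cells via CellTiter-Glo luminescence following 48 hours of compound exposure, 11-point dilutions in confirmatory testing. 500-1,000 cells/well plated 5 hours before dosing; controls were DMSO and 2.3 µM bortezomib.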
# [11] = qHTS of pediatric cancer cell lines to identify multiple opportunities for drug repurposing: Confirmatory screen for NB-EBc1 cells (AID 1347115); further: nearly all actives have a fitted effect of over 45% in size; further: potency means the concentration at half of the fitted maximal effect
# How it was run: as §1
# [12] = qHTS of pediatric cancer cell lines to identify multiple opportunities for drug repurposing: Confirmatory screen for TC32 cells (AID 1347118); further: potency means the concentration at half of the fitted maximal effect; nearly all actives have a fitted effect of over 65% in size
# How it was run: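 Luminescent CellTiter-Glo read-out of metabolically active TC32 cells after 48 h compound exposure. Primary: MIPE 11-point, 0.78 nM–46 µM; NPC 8-point, 0.59 nM–46 µM. Confirmatory: 11-point dilutions.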
# [13] = qHTS of pediatric cancer cell lines to identify multiple opportunities for drug repurposing: Primary screen for BT-12 cells (AID 1347101); further: nearly all actives have a fitted effect of over 25% in size; further: potency means the concentration at half of the fitted maximal effect
# How it was run: as §2
# [14] = qHTS of pediatric cancer cell lines to identify multiple opportunities for drug repurposing: Primary screen for Rh18 cells (AID 1347102); further: nearly all actives have a fitted effect of over 65% in size; further: potency means the concentration at half of the fitted maximal effect
# How it was run: as §1
# [15] = qHTS of pediatric cancer cell lines to identify multiple opportunities for drug repurposing: Primary screen for RD cells (AID 1347104); further: nearly all actives have a fitted effect of over 55% in size; further: potency means the concentration at half of the fitted maximal effect
# How it was run: as §3
# [16] = qHTS of pediatric cancer cell lines to identify multiple opportunities for drug repurposing: Primary screen for MG 63 (6-TG R) cells (AID 1347105); further: nearly all actives have a fitted effect of over 50% in size; further: potency means the concentration at half of the fitted maximal effect
# How it was run: as §3
# [17] = qHTS of pediatric cancer cell lines to identify multiple opportunities for drug repurposing: Confirmatory screen for BT-37 cells (AID 1347117); further: nearly all actives have a fitted effect of over 55% in size; further: potency means the concentration at half of the fitted maximal effect
# How it was run: as §1
# [18] = qHTS of pediatric cancer cell lines to identify multiple opportunities for drug repurposing: Primary screen for control Hh wild type fibroblast cells (AID 1347106);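 further: series mostly up to about 46 µM; a drop in luminescence marks cytotoxicity and a rise apparent proliferation; nearly all actives have a fitted effect of over 55% in size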
# How it was run: as §1
# [19] = qHTS of pediatric cancer cell lines to identify multiple opportunities for drug repurposing: Confirmatory screen for SJ-GBM2 cells (AID 1347116); further: nearly all actives have a fitted effect of over 60% in size; further: potency means the concentration at half of the fitted maximal effect
# How it was run: as §4
smiles,measurement,setting,value
CCC(=O)N1CCN(c2ccc(-n3c(=O)ccc4cnc5ccc(-c6cnc7ccccc7c6)cc5c43)cc2C(F)(F)F)CC1,Potency,[1],inactive
same,Potency,[2],0.0432 µM (active)
same,Potency,[3],inactive
same,Potency,[4],0.0743 µM (active)
same,Potency,[5],inactive
same,Potency,[6],inactive
same,Potency,[7],9.27 µM (active)
same,Potency,[8],inactive
same,Potency,[9],inactive
same,Potency,[10],inactive
same,Potency,[11],inactive
same,Potency,[12],8.27 µM (active)
COC(=O)Nc1ccc(-c2nc(N3CCOCC3)c3cnn(C4CCN(C(=O)OC)CC4)c3n2)cc1,Potency,[13],0.611 µM (active)
same,Potency,[14],6.62 µM (active)
same,Potency,[2],0.432 µM (active)
same,Potency,[15],1.66 µM (active)
same,Potency,[16],0.469 µM (active)
same,Potency,[3],inactive
same,Potency,[4],1.32 µM (active)
same,Potency,[6],2.93 µM (active)
same,Potency,[7],4.65 µM (active)
same,Potency,[9],8.27 µM (active)
same,Potency,[17],3.69 µM (active)
same,Potency,[12],3.69 µM (active)
O=S(=O)(O)c1ccc2cc(N=Nc3cc(S(=O)(=O)O)c4cccnc4c3O)ccc2c1,Potency,[1],inactive
same,Potency,[18],inactive
CN(C)c1ccc(-c2nc3ncc(Cl)c(N4CCN(CC(=O)Nc5nccs5)CC4)c3[nH]2)cc1,Potency,[1],0.833 µM (active)
same,Potency,[16],inactive
same,Potency,[18],inactive
CN(C)S(=O)(=O)c1ccc2c(c1)C(=Cc1cc3c([nH]1)CCCC3)C(=O)N2,Potency,[1],2.35 µM (active)
same,Potency,[14],inactive
same,Potency,[16],inactive
CCCCCCOC(=O)N=C(N)c1ccc(NCc2nc3cc(C(=O)N(CCC(=O)OCC)c4ccccn4)ccc3n2C)cc1,Potency,[1],23.5 µM (active)
same,Potency,[14],inactive
same,Potency,[16],inactive
same,Potency,[18],inactive
same,Potency,[3],inactive
COC(=O)N1CCN(Cc2cccc(NC(=O)Nc3ccc(C)nc3)c2F)CC1,Potency,[1],inactive
same,Potency,[14],inactive
same,Potency,[15],inactive
same,Potency,[16],inactive
same,Potency,[18],inactive
COc1ccc2c(c1)CC[C@H]1[C@@H]2CC[C@]2(C)[C@@H](NCCCCCCN3C(=O)C=CC3=O)CC[C@H]12,Potency,[1],inactive
same,Potency,[14],inactive
same,Potency,[15],inactive
same,Potency,[16],inactive
same,Potency,[18],inactive
COc1cc2ncn(-c3cc(OCc4ccccc4S(C)(=O)=O)c(C#N)s3)c2cc1OC,Potency,[1],inactive
same,Potency,[14],inactive
same,Potency,[16],inactive
same,Potency,[4],inactive
CNC(=O)[C@H](Cc1ccccc1)NC(=O)[C@H](CC(C)C)[C@H](CSc1cccs1)C(=O)NO,Potency,[1],inactive
same,Potency,[14],inactive
same,Potency,[16],inactive
same,Potency,[18],inactive
O=C(Nc1cccc(Cl)c1)Nc1ncc(CCNc2ncnc3ccsc23)s1,Potency,[1],0.132 µM (active)
same,Potency,[2],7.69 µM (active)
same,Potency,[18],inactive
CO[C@H]1O[C@@H]2O[C@@]3(C)CC[C@@H]4[C@@H](C)CC[C@@H]([C@H]1C)[C@@]24OO3,Potency,[1],20.9 µM (active)
same,Potency,[16],inactive
same,Potency,[18],inactive
same,Potency,[4],inactive
C#CCN(C)CC1=Cc2ccccc2Oc2ccccc21,Potency,[1],inactive
same,Potency,[14],inactive
same,Potency,[18],inactive
CNc1nc(-c2ccc3c(N)n[nH]c3c2)cc(N2C[C@@H](C(=O)NC3CCCCC3)CC[C@@H]2C)n1,Potency,[1],26.4 µM (active)
same,Potency,[2],0.273 µM (active)
same,Potency,[15],20.9 µM (active)
same,Potency,[16],3.72 µM (active)
same,Potency,[18],inactive
same,Potency,[3],inactive
CC1=C(C(=O)Nc2cc3cn[nH]c3cc2F)C(c2ccc(C(F)(F)F)cc2)CC(=O)N1 (stereo not given),Potency,[13],inactive
same,Potency,[14],inactive
same,Potency,[2],inactive
same,Potency,[15],inactive
same,Potency,[18],inactive
same,Potency,[3],inactive
same,Potency,[4],inactive
Cc1ccc(C2=Nc3ccc(Cl)cc3OC2)cc1,Potency,[14],inactive
same,Potency,[2],inactive
same,Potency,[16],inactive
same,Potency,[18],inactive
CNC(=O)c1cc(COc2nnc(Nc3ccc(Cl)cc3)c3ccoc23)ccn1,Potency,[2],21.7 µM (active)
same,Potency,[16],23.5 µM (active)
same,Potency,[18],inactive
CN(C)c1ccccc1CN1CCCN(Cc2ccccc2N(C)C)C1c1ccncc1,Potency,[2],27.3 µM (active)
same,Potency,[15],26.4 µM (active)
same,Potency,[16],inactive
same,Potency,[18],inactive
same,Potency,[3],inactive
C=CC(=O)Nc1cccc(Sc2nc(Nc3ccc(N4CCN(C)CC4)cc3)ncc2Cl)c1,Potency,[2],27.3 µM (active)
same,Potency,[18],inactive
same,Potency,[5],8.27 µM (active)
same,Potency,[6],4.14 µM (active)
same,Potency,[7],1.04 µM (active)
same,Potency,[8],23.3 µM (active)
same,Potency,[9],9.27 µM (active)
same,Potency,[10],23.3 µM (active)
same,Potency,[11],18.5 µM (active)
same,Potency,[19],14.7 µM (active)
same,Potency,[17],13.1 µM (active)
same,Potency,[12],0.737 µM (active)
COc1ccc(-c2nc3ccc(C4=NNC(=O)CC4C)cc3[nH]2)cc1 (stereo not given),Potency,[16],inactive
same,Potency,[18],inactive
same,Potency,[3],inactive
C[C@@H]1CCO[C@H]2Cn3cc(C(=O)NCc4ccc(F)cc4F)c(=O)c(O)c3C(=O)N12,Potency,[15],inactive
same,Potency,[16],inactive
same,Potency,[18],inactive
Cc1c(C(=O)Nc2ccc(N3C[C@@H](C)O[C@@H](C)C3)nc2)cccc1-c1ccc(OC(F)(F)F)cc1,Potency,[13],13.7 µM (active)
same,Potency,[2],19.3 µM (active)
same,Potency,[16],23.5 µM (active)
same,Potency,[18],inactive
same,Potency,[5],inactive
same,Potency,[9],inactive
same,Potency,[11],inactive
same,Potency,[19],inactive
CO[C@@H]1C(N(C)C(=O)c2ccccc2)C[C@H]2O[C@]1(C)n1c3ccccc3c3c4c(c5c6ccccc6n2c5c31)C(=O)NC4=O (stereo not given in full),Potency,[2],inactive
same,Potency,[16],1.48 µM (active)
same,Potency,[3],inactive
same,Potency,[4],inactive
Cc1ccc2c(c1)C(=O)[C@]1(O)CCN(c3ccccc3)C1=N2,Potency,[18],inactive
same,Potency,[3],inactive
same,Potency,[8],inactive
same,Potency,[9],inactive
same,Potency,[10],inactive
same,Potency,[11],inactive
same,Potency,[19],inactive
same,Potency,[17],inactive
CO[C@H]1/C=C\O[C@@]2(C)Oc3c(C)c(O)c4c(O)c(c5c(nc6cc(C)ccn65)c4c3C2=O)NC(=O)C(C)=CC=C[C@H](C)[C@H](O)[C@@H](C)[C@@H](O)[C@@H](C)[C@H](OC(C)=O)[C@H]1C,Potency,[15],inactive
same,Potency,[16],inactive
same,Potency,[18],inactive
same,Potency,[4],inactive
same,Potency,[5],inactive
same,Potency,[6],inactive
same,Potency,[8],inactive
same,Potency,[9],inactive
same,Potency,[10],inactive
same,Potency,[11],inactive
same,Potency,[19],inactive
same,Potency,[17],inactive
